Measurements reported in PubChem BioAssay (NCI).
The panel holds about 79,000 compounds, 15% with a hit somewhere; the sample as a whole holds those more often. Active and inactive are the calls of the source. No stated cut-off is given here; in the data, active means growth inhibition above about 70%; inactive means the rest.

Columns and labels:
[1] = NCI Yeast Anticancer Drug Screen. Data for the rad50 strain (AID 155);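 further: 0% = growth of vehicle-only cultures of the same strain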; details: S. cerevisiae rad50 strain growth inhibition; at 50.0 µM; stronger effect = higher value
Procedure, shortened: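 Vehicle-treated cultures provide the reference for the growth inhibition reported for compound-exposed, repair-deficient yeast.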

[2] = NCI Yeast Anticancer Drug Screen. Data for the mec2-1 strain (AID 157); details: S. cerevisiae mec2-1 strain, at 50.0 µM, stronger effect = higher value
Procedure, shortened: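 Vehicle-treated cultures served as reference for growth inhibition of compound-exposed mec2-1 yeast.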

[3] = NCI Yeast Anticancer Drug Screen. Data for the sgs1 mgt1 strain (AID 161);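 further: 0% = growth of cultures given vehicle only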; details: S. cerevisiae sgs1 mgt1 strain, at 50.0 µM, stronger effect = higher value
Procedure, shortened: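 Read-out: growth inhibition vs vehicle controls. Cells: mutant yeast strain deficient in DNA damage repair.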

[4] = NCI Yeast Anticancer Drug Screen. Data for the cln2 rad14 strain (AID 165);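 further: 0% = growth equal to vehicle treated cultures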; details: S. cerevisiae cln2 rad14 strain, at 50.0 µM, stronger effect = higher value
Procedure, shortened: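 Each compound was tested on cln2 rad14 yeast. Inhibition of growth was calculated against vehicle-exposed controls.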

[5] = NCI Yeast Anticancer Drug Screen. Data for the bub3 strain (AID 167); details: S. cerevisiae bub3 mutant strain, at 50.0 µM, stronger effect = higher value
Procedure, shortened: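 Mutant yeast screening strain plus compound; vehicle-treated cultures serve as the 0% inhibition reference.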

[6] = NCI Yeast Anticancer Drug Screen. Data for the mlh1 rad18 strain (AID 175); details: S. cerevisiae mlh1 rad18 strain growth inhibition; at 50.0 µM; stronger effect = higher value
Procedure, shortened: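 Vehicle-treated cultures served as the reference for growth inhibition in a yeast strain carrying DNA damage repair alterations exposed to each compound.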

Measured: growth inhibition

CC(=O)/C(N=Nc1ccc(S(=O)(=O)c2ccc(N=N/C(C(C)=O)=C(/C)O)cc2)cc1)=C(\C)O
inactive: [1] -27.2% | [2] -20.4% | [3] -9.8% | [4] 0.15% | [5] -20.6% | [6] -14.9%

COC(=O)c1c2c(C)ccc(C)c2nc2c(C)ccc(C)c12
inactive: [1] -5.6% | [2] -41% | [3] -2.05% | [4] -15.3% | [5] 22.7% | [6] -41%

NC(CC(=O)NC(CC(=O)O)C(=O)O)C(=O)O (stereo unspecified)
inactive: [1] -5.5% | [2] -1% | [3] -8.9% | [4] -56% | [5] -20% | [6] 5.2%

Cc1c(CCOC=O)c(=O)[nH]c2nncn12
inactive: [1] -15.5% | [2] -29.6% | [3] -18.3% | [4] 16.9% | [5] -9.65% | [6] 2.65%

c1ccc(N/N=C2/CSCc3ccccc32)cc1
active: [1] 93.2% | [3] 91.5% | [4] 74.2% | [5] 80.8% | [6] 94.4%
inactive: [2] 68.8%

CCOc1ccc(/C=C2\CCc3ccccc3C2=O)cc1
inactive: [1] 16.4% | [2] 16.6% | [3] 22.7% | [4] 20.9% | [5] 26.9% | [6] 21.6%

CC1=CC=NN2C(=O)[C@H](C)C2C1 (stereo partly specified)
inactive: [1] 5.8% | [2] 0.75% | [3] 0.3% | [4] 10.3% | [5] -9.05% | [6] 9.6%

COc1cc(C2c3cc4c(cc3C(OC(=O)C[n+]3ccccc3)C3COC(=O)C23)OCO4)cc(OC)c1OC (stereo unspecified)
inactive: [1] 28.7% | [2] -9.15% | [3] 1.7% | [4] -4.75% | [5] 18.8% | [6] 16.5%

Nc1ccc(O)c(C(=O)O)c1
inactive: [1] 24.1% | [2] 11.2% | [3] 11.2% | [4] 0.8% | [5] 1.35% | [6] 26.6%

CCCCCCCCCCCCCCCCCC/C(CC)=N/Nc1ccc([N+](=O)[O-])cc1[N+](=O)[O-]
inactive: [1] -21.1% | [2] 3.7% | [3] -12.2% | [4] -25.1% | [5] 11.2% | [6] 5.55%

O=C(NNc1c(F)c(F)c(C(F)(F)F)c(F)c1F)c1ccccc1
inactive: [1] 3.55% | [2] -19.1% | [3] -10.9% | [4] -64.3% | [5] -14.8% | [6] -19.1%

CCCCCCCCCCOc1ccc(C=NC/C=C/c2ccc(CC)cc2)cc1
inactive: [1] -19.4% | [2] -13.8% | [3] -13.7% | [4] -50.8% | [5] -1.2% | [6] -23.4%

O=[N+]([O-])c1cccc2ccc(N/N=C/c3ccccc3O)nc12
inactive: [1] 18.8% | [2] -4.05% | [3] 42.2% | [4] 1.85% | [5] 7.25% | [6] 19.8%

COC1(OC)N=C(N)C2(C#N)C(C)=C3NCN(C)N=C3C12C#N (stereo unspecified)
inactive: [1] 8.15% | [2] 3.2% | [3] -44% | [4] -6.7% | [5] -33.8% | [6] -51%

CCCCCCCCCCCC1=C(O)C(=O)C(I)=C(O)C1=O
inactive: [1] 63.2% | [2] 58.5% | [3] 63.1% | [4] 51.3% | [5] 14.4% | [6] 54.7%

CC1CCC(OC(=O)Cc2ccccc2)CC1 (stereo unspecified)
inactive: [1] 26.7% | [2] 18% | [3] 9.55% | [4] -15.1% | [5] 18.5% | [6] 24.6%

COCCNC(=O)/C=C\C(=O)O
inactive: [1] 3.35% | [2] -3.55% | [3] -2.95% | [4] -49.4% | [5] 12.2% | [6] -3.8%

Nc1cc(=O)n(Cc2ccco2)c(=S)[nH]1
inactive: [1] 19.8% | [2] -16.6% | [3] 9.35% | [4] 2.75% | [5] -7.95% | [6] -8%

Cn1nc2ccc3nccc(NCCNCCO)c3c2n1
inactive: [1] -3.65% | [2] -8.8% | [3] -4.65% | [4] 7.4% | [5] -4.8% | [6] -9.65%

Nc1ccc(C(=O)Nc2ccc3c(O)cc(S(=O)(=O)O)cc3c2)cc1
inactive: [1] 23.2% | [2] 5.55% | [3] 2.65% | [4] -6.5% | [5] -10.5% | [6] 8.6%

CC(CC(=O)Nc1ccccc1)C(=O)O (stereo unspecified)
inactive: [1] 7.85% | [2] -7.1% | [3] -10.8% | [4] -26.4% | [5] 5.55% | [6] 2.55%
